Results filed as inconclusive are left out. Active and inactive are the calls of the source. Unless noted, cut-off not given; nearly all actives show AC50 up to about 26 µM.
Tests used:
[1] = viability loss in pontine glioma line – cell-based, SU-DIPG-XVII, MIPE5.0, CellTiter-Glo, qHTS, dose response (AID 1347060); details: CellTiter-Glo ATP luminescence;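 on AC50: cells exposed to compound for 48 hours before viability readout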
[2] = viability loss in pontine glioma line – cell-based, SU-DIPG-XIII, MIPE5.0, CellTiter-Glo, qHTS, dose response (AID 1347064; cut-off not given, nearly all actives have AC50 up to about 23 µM;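 on AC50: cells exposed to compound for 48 hours before the viability read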); details: CellTiter-Glo ATP luminescence
[3] = viability loss in pontine glioma line – cell-based, SU-DIPG-XXV, MIPE5.0, CellTiter-Glo, qHTS, dose response (AID 1347065); details: CellTiter-Glo ATP luminescence;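 further: cells exposed to compound for 48 hours before ATP readout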
[4] = JHH-DIPG-1 glioma cell viability, MIPE5.0 library, CellTiter-Glo luminescence, qHTS (AID 1347067); details: JHH-DIPG-1 glioma viability, CellTiter-Glo ATP luminescence;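 further: cells exposed to compound for 48 hours before readout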
[5] = growth inhibition of DIPG cells – cell-based, MIPE5.0 library, qHTS (AID 1347068; cut-off not given, nearly all actives have IC50 up to about 30 µM;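 on IC50: cells exposed to compound for 48 hours before viability readout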); details: SU-DIPG-XXV viability

CCN1CCN(Cc2ccc(NC(=O)c3ccc(C)c(/C=C/c4cnc5[nH]ccc5c4OC)c3)cc2C(F)(F)F)CC1
active: AC50 [1] 1.86 µM | AC50 [2] 2.35 µM | AC50 [3] 2.09 µM | AC50 [4] 3.72 µM | IC50 [5] 3.72 µM

CC1=C(c2ccc(O)cc2)[C@H](c2ccc(OCCN3CCCCC3)cc2)Oc2cc(O)ccc21
active: AC50 [1] 20.9 µM | AC50 [2] 18.6 µM | AC50 [3] 16.6 µM
inactive: outcome [4]

CCc1nc(C(N)=O)c(Nc2ccc(N3CCC(N4CCN(C)CC4)CC3)c(OC)c2)nc1NC1CCOCC1
active: AC50 [1] 2.35 µM | AC50 [2] 1.18 µM | AC50 [3] 0.833 µM | AC50 [4] 0.934 µM

O=C(Nc1ccc2[nH]nc(-c3ccncc3)c2c1)[C@@H]1CCN(CC(=O)N2CCN(c3ccc(-c4ncccn4)cc3)CC2)C1
active: AC50 [1] 1.05 µM | AC50 [2] 1.48 µM | AC50 [3] 1.05 µM | AC50 [4] 0.525 µM

Cc1cc(-c2cc(OC(=O)c3ccccc3)ccc2Cl)cc2nnc(Nc3ccc(OCCN4CCCC4)cc3)nc12
active: AC50 [1] 5.12 µM | AC50 [2] 7.23 µM | AC50 [3] 5.12 µM | AC50 [4] 5.12 µM

Cc1cc(O)cc2c1[C@]1(C)CC[C@H]3C(C)(C)CCC[C@]3(C)[C@H]1C2
inactive: outcome [1] | outcome [2] | outcome [3] | outcome [4] | outcome [5]

COC(=O)N(C)c1c(N)nc(-c2nn(Cc3ccccc3F)c3ncccc23)nc1N
inactive: outcome [1] | outcome [2] | outcome [3] | outcome [4] | outcome [5]

O=C(NOCCO)c1cc(CN2OCCCC2=O)c(F)c(F)c1Nc1ccc(I)cc1F
active: AC50 [1] 0.332 µM | AC50 [2] 0.148 µM | AC50 [3] 0.417 µM | AC50 [4] 0.148 µM

CCN(CC)CCNc1ccc(C)c2sc3ccccc3c(=O)c12
active: AC50 [1] 13.2 µM | AC50 [2] 20.9 µM | AC50 [3] 16.6 µM | AC50 [4] 18.6 µM

O=C(NCc1ccc(S(=O)(=O)c2cccc(C(F)(F)F)c2)cc1)c1cnc2[nH]ncc2c1
active: AC50 [1] 0.0263 µM | AC50 [2] 0.0118 µM | AC50 [3] 0.0166 µM | AC50 [4] 0.0148 µM

O=C(NO)c1cnc(N2C[C@H]3C[C@@H]2CN3c2cc(C(F)(F)F)ccn2)nc1
active: AC50 [1] 2.63 µM | AC50 [2] 1.18 µM | AC50 [3] 0.742 µM | AC50 [4] 1.48 µM

CC(C)(O)CS(=O)(=O)Nc1ccc2c(c1)CCN(C(=O)COc1cccnc1)C2
active: AC50 [1] 0.263 µM | AC50 [2] 0.0372 µM | AC50 [3] 0.0833 µM | AC50 [4] 0.0468 µM

O=C(/C=C/c1ccc2ccc(C(F)(F)F)cc2n1)c1ccncc1
active: AC50 [1] 4.17 µM | AC50 [2] 1.48 µM | AC50 [3] 2.95 µM | AC50 [4] 2.35 µM | IC50 [5] 7.42 µM

CCCCN(CCCC)C(=O)CN1C[C@H](c2ccc3c(c2)OCO3)[C@@H](C(=O)O)[C@@H]1c1ccc(OC)cc1
inactive: outcome [1] | outcome [2] | outcome [3] | outcome [4]

C[C@@H]1COCCN1c1cc(=O)n2c(n1)N(Cc1cncc(Cl)c1)[C@H](C(F)(F)F)CC2
inactive: outcome [1] | outcome [2] | outcome [3] | outcome [4] | outcome [5]

C=C1C(=O)O[C@@H]2[C@H]3C(C)=CC[C@@]34O[C@@]4(C)CC[C@@H]12
active: AC50 [1] 11.8 µM | AC50 [2] 11.8 µM | AC50 [3] 9.34 µM | AC50 [4] 8.33 µM | IC50 [5] 20.9 µM

CCN1C(=O)N2Cc3cc(OC)cc(OC)c3[C@@H](C)C=C2C12CCN(Cc1cc(C)cc(C)c1)CC2
active: AC50 [1] 20.9 µM | AC50 [2] 18.6 µM | AC50 [3] 14.8 µM | AC50 [4] 18.6 µM | IC50 [5] 20.9 µM

CN1C/C=C/CCOc2cccc(c2)-c2ccnc(n2)Nc2cccc(c2)C1
active: AC50 [1] 0.0833 µM | AC50 [2] 0.132 µM | AC50 [3] 0.0934 µM | AC50 [4] 0.166 µM

COCCNCc1ccc(-c2cc3nccc(Oc4ccc(NC(=O)C5(C(=O)Nc6ccc(F)cc6)CC5)cc4F)c3s2)nc1
active: AC50 [1] 7.42 µM | AC50 [2] 5.25 µM | AC50 [3] 4.68 µM | AC50 [4] 8.33 µM

CNS(=O)(=O)Nc1nccc(Cc2c(C)c3ccc(Oc4ncccn4)cc3oc2=O)c1F
active: AC50 [1] 1.48 µM | AC50 [2] 1.18 µM | AC50 [3] 2.35 µM | AC50 [4] 1.05 µM

COc1cc2c(cc1O)CCN[C@]21CS[C@@H]2c3c(OC(C)=O)c(C)c4c(c3[C@H](COC1=O)N1[C@@H]2[C@H]2c3c(cc(C)c(OC)c3O)C[C@@H]([C@@H]1O)N2C)OCO4
active: AC50 [1] 0.000382 µM | AC50 [2] 0.00135 µM | AC50 [3] 0.00152 µM | AC50 [4] 0.000679 µM | IC50 [5] 0.0241 µM

CCN(CC)CCNC(=O)c1c(C)[nH]c(/C=C2/C(=O)Nc3ccc(-c4csc(-c5ccccc5)n4)cc32)c1C
active: AC50 [1] 3.32 µM | AC50 [2] 2.95 µM | AC50 [3] 4.68 µM | AC50 [4] 2.95 µM

O=C([C@@H](Cc1cccc(C(F)(F)F)c1)NS(=O)(=O)c1cc(F)c2c(c1)CCNC2)N1CCCC1
inactive: outcome [1] | outcome [2] | outcome [3] | outcome [4] | outcome [5]

Cc1c(CN2CCC(Nc3ncnc4sc(CC(F)(F)F)cc34)CC2)ccc2c1cc(C#N)n2Cc1cn[nH]c1
active: AC50 [1] 20.9 µM | AC50 [2] 23.5 µM | AC50 [3] 29.5 µM | AC50 [4] 18.6 µM
inactive: outcome [5]

CCc1cc2c(c(OCC(F)(F)F)c(C(=O)NC3CCN(C(=O)CO)CC3)n2C)c(=O)n1CC(=O)c1ccccc1
inactive: outcome [1] | outcome [2] | outcome [3] | outcome [4]

Cn1cncc1C(N)(c1ccc(Cl)cc1)c1ccc2c(c1)c(-c1cccc(Cl)c1)cc(=O)n2C (stereo not given)
active: AC50 [1] 18.6 µM | AC50 [2] 16.6 µM | AC50 [3] 8.33 µM | AC50 [4] 18.6 µM

O=C(/C=C\n1cnc(-c2cc(C(F)(F)F)cc(C(F)(F)F)c2)n1)N1CC(F)(F)C1
active: AC50 [1] 1.18 µM | AC50 [2] 2.63 µM | AC50 [3] 13.2 µM | AC50 [4] 9.34 µM

Nc1nc2cc(-c3ccc4ncc(C(=O)N5CCOCC5)n4c3)ccc2o1
active: AC50 [1] 18.6 µM | AC50 [2] 14.8 µM | AC50 [3] 9.34 µM | AC50 [4] 10.5 µM

Nc1nc(N)c2nc(-c3cccc(Cl)c3)c(N)nc2n1
active: AC50 [1] 1.32 µM | AC50 [2] 9.34 µM | AC50 [3] 8.33 µM | AC50 [4] 16.6 µM

CC1Oc2cc(cnc2N)-c2c(nn(C)c2C#N)CN(C)C(=O)c2ccc(F)cc21 (stereo not given)
active: AC50 [1] 14.8 µM | AC50 [2] 6.61 µM | AC50 [3] 7.42 µM
inactive: outcome [4]
